The supplement of paper PMC9942566
± gives the standard deviation of the averaged measurements.

system: Serratia marcescens K904 PosmB-luxCDABE reporter (pMQ747); assay: PosmB-lux reporter fold induction (RLU/OD600 relative to no-compound control), highest over Biolog concentrations; higher = stronger reporter activation; settings: ΔrcsB mutant CMS5177; 4 h
Protocol: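 Serratia marcescens K904 (wild type) or its isogenic ΔrcsB mutant, carrying the Rcs-dependent PosmB-luxCDABE reporter plasmid pMQ747, was grown in LB at OD600 0.1 in Biolog Phenotype MicroArray plates PM11-20 for 4 h at 30-32°C. Each compound is present at 3-4 proprietary concentrations (not stated); per the Fig. S1 legend the value given is the highest fold over those wells. Three independent trials.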

Row | SMILES | PosmB-lux reporter fold induction
1 | CN1CCN(CCCN2c3ccccc3Sc3ccc(C(F)(F)F)cc32)CC1 [Trifluoperazine] (Biolog plate: PM13, well positions: G9-12) | 1.43 ± 0.36
2 | CN(C)c1ccc(O)c2c1C[C@H]1C[C@H]3[C@H](N(C)C)C(O)=C(C(N)=O)C(=O)[C@@]3(O)C(O)=C1C2=O [Minocycline] (Biolog plate: PM11, well positions: C9-12) | 1.8 ± 0.42
3 | CCc1cc(C(N)=S)ccn1 [ethionamide] (Biolog plate: PM17, well positions: B9-12) | 0.857 ± 0.29
4 | O.O=S(=O)([O-])[O-].O=S(=O)([O-])[O-].O=S(=O)([O-])[O-].[Al+3].[Al+3] [aluminum sulfate] (Biolog plate: PM16, well positions: F9-12) | 1.54 ± 0.56
5 | O=C([O-])c1ccccc1O.[Na+] [sodium salicylate (NSAID)] (Biolog plate: PM17, well positions: B1-4) | 2.06 ± 0.94
6 | CC(C)(C)CC(C)(C)c1ccc(OCCOCC[N+](C)(C)Cc2ccccc2)cc1 [Benzethonium chloride] (Biolog plate: PM12, well positions: E9-12) | 1.69 ± 0.07
7 | O=C(O)CN(CCOCCOCCN(CC(=O)O)CC(=O)O)CC(=O)O (Biolog plate: PM14, well positions: H1-4) | 1.53 ± 0.51
8 | O=[Si](O)O [sodium metasilicate] (Biolog plate: PM18, well positions: E1-4) | 0.928 ± 0.32
9 | CN(C)[C@@H]1C(O)=C(C(N)=O)C(=O)[C@@]2(O)C(O)=C3C(=O)c4c(O)ccc(Cl)c4[C@@](C)(O)[C@H]3C[C@@H]12 [Chlortetracycline] (Biolog plate: PM11, well positions: A5-8) | 1.3 ± 0.26
10 | COc1ccc(CO)cc1OC [3,4-Dimethoxy-benzyl alcohol] (Biolog plate: PM15, well positions: F1-4) | 1.65 ± 0.64
11 | OC(CCN1CCCCC1)(c1ccccc1)c1ccccc1 [pridinol] (Biolog plate: PM20, well positions: F9-12) | 1.5 ± 0.42
12 | Cn1c(=O)c2c(ncn2C)n(C)c1=O [caffeine] (Biolog plate: PM17, well positions: H5-8) | 1.52 ± 0.34
13 | Nc1ccn(C2OC(CO)C(O)C2O)c(=O)n1 [Cytosine-1-beta-D-arabino-furanoside] (Biolog plate: PM13, well positions: E1-4) | 1.91 ± 0.42
14 | Cc1onc(-c2ccccc2)c1C(=O)N[C@@H]1C(=O)N2[C@@H]1SC(C)(C)[C@@H]2C(=O)O [Oxacillin] (Biolog plate: PM12, well positions: B1-4) | 1.31 ± 0.52
15 | CCn1nc(C(=O)O)c(=O)c2cc3c(cc21)OCO3 [cinoxacin] (Biolog plate: PM16, well positions: D9-12) | 16.4 ± 3.4
16 | Nc1ccc(S(=O)(=O)Nc2nccs2)cc1 [Sulfathiazole] (Biolog plate: PM12, well positions: F5-8) | 1.89 ± 0.35
17 | Cn1cnc([N+](=O)[O-])c1Sc1ncnc2[nH]cnc12 [azathioprine] (Biolog plate: PM18, well positions: B9-12) | 0.729 ± 0.15
18 | CO/N=C(\C(=O)N[C@@H]1C(=O)N2C(C(=O)O)=C(CSc3nc(=O)c(O)nn3C)CS[C@H]12)c1csc(N)n1 [Ceftriaxone] (Biolog plate: PM11, well positions: G1-4) | 1.12 ± 0.14

Row | SMILES | PosmB-lux reporter fold induction
19 | NC[C@@H]1O[C@H](O[C@H]2[C@@H](O)[C@H](O[C@@H]3[C@@H](O)[C@H](N)C[C@H](N)[C@H]3O[C@H]3O[C@H](CN)[C@@H](O)[C@H](O)[C@H]3N)O[C@@H]2CO)[C@H](N)[C@@H](O)[C@@H]1O [Neomycin] (Biolog plate: PM11, well positions: F9-12) | 1.31 ± 0.23
20 | COc1cc(NS(=O)(=O)c2ccc(N)cc2)ncn1 [sulfamono-methoxine] (Biolog plate: PM17, well positions: C9-12) | 1.4 ± 0.25
21 | Oc1c(I)cc(Cl)c2cccnc12 [5-chloro-7-iodo-8-hydroxy-quinoline] (Biolog plate: PM16, well positions: A9-12) | 1.51 ± 0.53
22 | CO[C@H]1C[C@H](O[C@H]2[C@H](C)[C@@H](O[C@@H]3O[C@H](C)C[C@H](N(C)C)[C@H]3OC(C)=O)[C@@H](C)C[C@@]3(CO3)C(=O)[C@H](C)[C@@H](OC(C)=O)[C@@H](C)[C@@H](C)OC(=O)[C@@H]2C)O[C@@H](C)[C@@H]1OC(C)=O [troleandomycin] (Biolog plate: PM20, well positions: H9-12) | 2.33 ± 1.1
23 | NCC(=O)NO [glycine hydroxamate] (Biolog plate: PM16, well positions: H1-4) | 2.02 ± 0.63
24 | C[n+]1c2cc(N)ccc2cc2ccc(N)cc21.Nc1ccc2cc3ccc(N)cc3nc2c1 [Acriflavine] (Biolog plate: PM14, well positions: A2-4) | 2.05 ± 0.23
25 | O=C(N[C@H](CO)[C@H](O)c1ccc([N+](=O)[O-])cc1)C(Cl)Cl [Chloramphenicol] (Biolog plate: PM11, well positions: F1-4) | 1.56 ± 0.59
26 | CO[C@@]1(NC(=O)CSCC#N)C(=O)N2C(C(=O)O)=C(CSc3nnnn3C)CS[C@@H]21 [Cefmetazole] (Biolog plate: PM15, well positions: A9-12) | 1.51 ± 0.23
27 | CN(C)C(=O)/N=N/C(=O)N(C)C [diamide] (Biolog plate: PM16, well positions: D5-8) | 2.26 ± 0.64
28 | CO[C@@]1(NC(=O)Cc2cccs2)C(=O)N2C(C(=O)O)=C(COC(N)=O)CS[C@@H]21 [Cefoxitin] (Biolog plate: PM14, well positions: E1-4) | 1.2 ± 0.19
29 | [Na+].[Na+].[O]=[W](=[O])([O-])[O-] [sodium tungstate] (Biolog plate: PM17, well positions: E9-12) | 0.99 ± 0.14
30 | [Cl][Fe]([Cl])[Cl] [ferric chloride] (Biolog plate: PM16, well positions: G5-8) | 1.47 ± 0.36
31 | CSc1ccc2c(c1)N(CCC1CCCCN1C)c1ccccc1S2 (stereo not given) [thioridazine] (Biolog plate: PM20, well positions: C1-4) | 1.11 ± 0.088
32 | CCn1cc(C(=O)O)c(=O)c2cnc(N3CCNCC3)nc21 [pipemidic acid] (Biolog plate: PM18, well positions: B5-8) | 1.91 ± 0.5
33 | O=c1ccc2ccccc2o1 [coumarin] (Biolog plate: PM19, well positions: A9-12) | 0.853 ± 0.16
34 | CCC[C@@H]1C[C@@H](C(=O)N[C@@H]([C@H]2O[C@H](SC)[C@H](O)[C@@H](O)[C@H]2O)[C@@H](C)O)N(C)C1 [Lincomycin] (Biolog plate: PM11, well positions: A9-12) | 2.28 ± 0.49
35 | O=C1OC(CN2CCOCC2)CN1/N=C/c1ccc([N+](=O)[O-])o1 (stereo not given) [Furaltadone] (Biolog plate: PM14, well positions: A5-8) | 1.51 ± 0.47
